Results on eleven compounds are retold here after the supplement of paper PMC9950053.

Counter-ions that a name gives are not always drawn.

The assay has as its system Danio rerio larvae (5 dpf). As to the kind of experiment: combined optomotor response (time in upper well half, down vs up moving lines, periods 7-14) minus DMSO control (percentage points); higher = stronger optomotor response than DMSO larvae. Conditions: 10 µM; exposure time: 3 h pre-incubation + 3 h imaging.
Consider `N[C@@H]1C[C@H]1c1ccccc1` [Tranylcypromine hydrochloride], for which the combined optomotor response turned out to be 9.38.
The same measure for `CCN(C)C(=O)Oc1cccc([C@H](C)N(C)C)c1` [Rivastigmine tartrate]: 4.19; for `CC(O)(CS(=O)(=O)c1ccc(F)cc1)C(=O)Nc1ccc(C#N)c(C(F)(F)F)c1` (stereo unspecified) [Bicalutamide]: 0.551.
The same measure for `COc1cc2c(cc1OC)C1CC(=O)C(CC(C)C)CN1CC2` (stereo unspecified) [Tetrabenazine]: -0.321.
The same measure for `CC[C@@H](C(N)=O)N1CCCC1=O` [Levetiracetam]: 7.27.
Regarding `Cc1cccc([C@H](C)c2c[nH]cn2)c1C` [Dexmedetomidine hydrochloride], the combined optomotor response was -11.4.
The same measure for `C=C1C[C@@H]2[C@H](CC[C@]3(C)C(=O)CC[C@@H]23)[C@@]2(C)C=CC(=O)C=C12` [Exemestane]: 3.71.
The same measure for `CN1C[C@H](C(=O)N[C@]2(C)O[C@@]3(O)[C@@H]4CCCN4C(=O)[C@H](Cc4ccccc4)N3C2=O)C[C@@H]2c3cccc4[nH]cc(c34)C[C@H]21` [Dihydroergotamine mesylate]: 13.2.
The same measure for `CC(C)C[C@H]1C(=O)N2CCC[C@H]2[C@]2(O)O[C@](NC(=O)[C@@H]3C=C4c5cccc6[nH]c(Br)c(c56)C[C@H]4N(C)C3)(C(C)C)C(=O)N12` [Bromocriptine mesylate]: -10.1; for `C=CCN1C[C@H](C(=O)N(CCCN(C)C)C(=O)NCC)C[C@@H]2c3cccc4[nH]cc(c34)C[C@H]21` [Cabergoline]: -6.92; for `O=c1[nH]c2ccccc2n1C1CCN(CCCC(c2ccc(F)cc2)c2ccc(F)cc2)CC1` [Pimozide]: -11.
